# Shown are actives, neighbours in structure and some others; about 21% of the full set was active somewhere.
# Shiga toxin inh: A qHTS for Small Molecule Inhibitors of Shiga Toxin | Vero cells, Shiga toxin protein synthesis inhibition reporter | inhibition, % at 38.7 µM | 9.2% of 290,000 active; in the data active means inhibition mostly above about 28%, no sharp cut-off; inactive means mostly below about 43%; further: 0% is about no effect
# SARS PLpro yeast: qHTS of Yeast-based Assay for SARS-CoV PLP | S. cerevisiae expressing SARS-CoV PLpro, growth rescue | Potency, µM (series often up to 32.9 µM), without a hit: top-dose activity, positive = growth rescue, usual class: activators | 0.19% of 330,000 active; further: potency means the concentration at half of the fitted maximal effect; 0% is about no effect; nearly all actives have a fitted effect of over 55% in size
# Cycloheximide cs: Cycloheximide Counterscreen for Small Molecule Inhibitors of Shiga Toxin; max response, %; AID 2314, 2010; 12% of 300,000 active; cell reporter, cycloheximide protein synthesis inhibition counterscreen; in the data active means max response mostly above about 13%, no sharp cut-off; inactive means mostly below about 14%; further: read at 38.3 µM for the half of the compounds with a filed dose; 0% is about no effect
# NS1 inh: qHTS Assay for Inhibitors of Influenza NS1 Protein Function | Potency, µM (highest dose often 46.1 µM), without a hit: top-dose activity, positive = more growth | 0.4% of 270,000 active; further: potency means the concentration at half of the fitted maximal effect; actives are rising curves; nearly all actives have a fitted effect of over 50% in size
#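 Compounds were scored for reversing the slow growth caused by influenza A NS1 in S. cerevisiae, measured by optical density at 600 nm. Assay medium contained 2% galactose at pH 6.0; NS1-free yeast of the same strain were the positive control.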
# Pf growth 96h: Primary qHTS for delayed death inhibitors of the malarial parasite plastid, 96 hour incubation. P. falciparum luciferase reporter growth, 96 h. Potency, µM (top dose mostly 28.7 µM), for the others: top-dose activity change, negative = inhibition, actives largely listed as inhibitors. 6.9% of 320,000 active. AID 504834, 2011; active means well fitted inhibition curve with a large enough effect; inconclusive means small, poorly fitted or top-dose-only effect, or another doubt; inactive means no such curve, though single readings can be large or run the other way; further: potency means the concentration at half of the fitted maximal effect; on the % scale 0 is the no-effect control and ±100 the full control effect
#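 Parasite growth measured via integrated firefly luciferase reporter in P. falciparum. Infected erythrocytes at 2% hematocrit, 0.05% parasitemia final were treated 96 hours at 37 C under 5% CO2, and luminescence was read.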
# Pf growth 48h: Primary qHTS for delayed death inhibitors of the malarial parasite plastid, 48 hour incubation; P. falciparum luciferase growth in erythrocytes, 48 h; AID 504832, 2011; 5.9% of 310,000 active; Potency, µM (series often up to 28.7 µM), for inactives: at the highest dose activity change, negative = inhibition, most hits filed as inhibitors; active means well fitted inhibition curve with a large enough effect; inconclusive means small, poorly fitted or top-dose-only effect, or another doubt; inactive means no such curve, though single readings can be large or run the other way; further: potency means the concentration at half of the fitted maximal effect; on the % scale 0 is the no-effect control and ±100 the full control effect
#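 Here the parasites carry a stable luciferase gene and grow inside erythrocytes in Albumax-based RPMI medium with compound for one erythrocytic cycle. Activity is scored as loss of luminescent signal.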
# * = called active by the depositor; i = inactive; ? = inconclusive; . = not tested or not shown; [ ] = dose if it differs, or a comment. Unless noted, the call rests on the fitted dose curve.
SMILES,Shiga toxin inh,SARS PLpro yeast,Cycloheximide cs,NS1 inh,Pf growth 96h,Pf growth 48h
CC(C)Oc1ccc(S(=O)(=O)N2CCOCC2)cc1NC(=O)C(C)Oc1ccc(F)cc1 (stereo not drawn),.,-2%,.,.,?,13µM*
Clc1ccc(-c2ccnc(-n3cccc3)n2)s1,16,-1%,8,6%,15%,5%
CN(CC(=O)Nc1cccc(F)c1)C(=O)c1ccc(-c2cccc(C(F)(F)F)c2)o1,.,-4%,.,.,0.12µM*,0.33µM*
CCOc1ccc2[nH]c(=O)c(CN(Cc3cccs3)C(CC)c3nnnn3C(C)(C)CC)cc2c1 (stereo not drawn),-9,2%,-3,4%,.,0.93µM*
CC(C)OC(=O)c1ccc(COC(=O)c2cccc(-c3nnc(-c4ccccc4)o3)c2)cc1,32,-5%,17*,-1%,?,80%
COC(=O)C(C)N1C(=O)S/C(=C/c2cc(C)n(-c3ccccn3)c2C)C1=O (stereo not drawn),57,10%,50*,6%,2%,.
CCOC(=O)c1cccc(COC(=O)c2cccc(-c3nnc(-c4ccccc4)o3)c2)c1,78*,15%,46*,2%,5%,121%
N#Cc1cc2c(nc1SCC(=O)N1CCOCC1)CCCCC2,101*,-11%,42*,8%,.,239%
Cc1ccc(NC(=O)Cc2ccc(F)cc2)cc1,13,0%,21*,0%,.,59%
O=C(NNC(=S)NC(=O)c1cccnc1)c1ccc(F)cc1,39*,-2%,28*,-6%,-64%,-1%
Cc1ccc(S(=O)(=O)N(C)C[C@@H]2Oc3ccc(NC(=O)Cn4cnnn4)cc3C(=O)N([C@@H](C)CO)C[C@H]2C)cc1,.,11%,.,.,.,.
COC(=O)C(C)N1C(=O)S/C(=C\c2cc(C)n(-c3ccccn3)c2C)C1=O (stereo not drawn),90*,4%,43*,2%,28%,.
Cc1ccc(F)cc1NC(=O)CCOc1ccccc1,4,1%,2,.,6%,0%
CN(CC(=O)Nc1ccc([N+](=O)[O-])cc1Br)Cc1c(F)cccc1Cl,7,-1%,13,-5%,-18%,?
COc1ccc(NC(=O)CCS(=O)(=O)c2ccc3c(c2)CCN3C(C)=O)cc1,1,29%,-3,3%,12µM*,6%
Cc1cc(C)c(C)c(OCCCCN2CCCCC2)c1,-18,-1%,-2,21%,0%,0%
O=C(CCC(=O)c1ccc(F)cc1)Nc1cc(Cl)cc(Cl)c1,13,0%,6,-21%,40%,41%
CC(=O)c1ccc(Nc2cc(C)nc3c(C)cc(C)cc23)cc1,-40,-1%,-9,.,?,12µM*
COC(=O)C1CCN(C(=O)Cc2ccc(C)cc2)CC1,7,4%,18,7%,26%,.
Cc1ccc(-n2c(C)nn(CCOc3ccccc3)c2=O)cc1,67*,2%,35*,1%,333%,142%
CCC(Sc1nc(N)cc(=O)[nH]1)C(=O)Nc1cc(C)on1 (stereo not drawn),-19,5%,-1,2%,39%,7%
CC(=O)NC1(c2ccc(F)cc2)CCN(C(=O)Nc2ccc(F)cc2F)CC1,18,3%,-1,6%,451%,-26%
O=C(CCS(=O)(=O)c1ccc(Br)cc1)NC1CCCCCC1,-4,13%,10,-4%,12µM*,-5%
CCN(CC(=O)NCc1ccc(Cl)cc1)C(=O)CCc1ccccc1,-2,0%,1,-5%,-3%,-11%
O=C(CSc1ccc(Br)cc1)Nc1ccccc1Oc1ccccc1,2,-3%,12,4%,?,-29%
O=C(O)c1ccc(COc2ccc3ccccc3c2)o1,94*,-2%,42*,0%,376%,121%
O=C1N(c2ccccc2)C[C@@H]2C[C@@H](c3cccs3)N3CCC[C@@]123,-28,1%,-1,4%,?,?
Cc1cc(C)n(CCc2nc(-c3ccc(-c4ccccc4)cc3)cs2)n1,88*,-1%,58*,3%,157%,171%
COC(=O)c1c(C)[nH]c(C(=O)/C=C/c2cccc(Cl)c2)c1C,62*,5%,39*,2%,i,114%

# Screening data deposited in PubChem by National Center for Advancing Translational Sciences (NCATS).
